Compound activity as filed in PubChem.
Only some compounds are listed: those with a hit (about 7.3% of all), similar ones and a draw of the others.
FMDV inh: foot and mouth disease virus antiviral activity | FMDV antiviral cell-based qHTS | Potency, µM (titrated, usually from 57.9 µM), inactives show at the top dose activity change, negative = inhibition, hits mostly inhibitors | hit rate 1.2% among 410,000 | AID 1159524; calls by dose curve; tested in HEK293T cells; further: read-out not given here; potency means the concentration at half of the fitted maximal effect; nearly all actives have a fitted effect of over 45% in size
HCMV antiviral: blocks human cytomegalovirus replication; HFF cells, HCMV-luciferase reporter, 72 h; hits give low values; activity change, negative = inhibition, % at 57.5 µM; hit rate 4.5% among 410,000; in the data active means activity change below about -60%; inconclusive means no clear call, values can overlap the other calls; inactive means above about -39%
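Inhibition of viral replication was scored as loss of reporter luminescence in HFFs infected with HCMV-luciferase (MOI 1 PFU/cell) for 72 h; compounds tested at 2 doses, normalized to buffer and Salinomycin controls.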
HCV inhibitor: blocks hepatitis C virus. Huh7.5.1 HCVcc-Cre infection, luciferase reporter, 44 h. Potency, µM (titrated, usually from 41.8 µM), for inactives: top-dose activity change, negative = inhibition, usual class: inhibitors. hit rate 3.4% among 340,000. AID 651820; further: potency means the concentration at half of the fitted maximal effect
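Infectious HCVcc-Cre (~0.5 moi) was added to cells just after compound, with cells seeded 4 h earlier at 1,000 per well. Luciferase activity after 44 h culture reported infection; substrate was incubated 15 min at room temperature before reading.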
AmpC inh detg: inhibitors of E. coli AmpC beta-lactamase with detergent | hit rate 0.041% among 370,000 | Potency, µM (titrated, usually from 114 µM), for inactives: top-dose activity change, negative = inhibition, actives largely listed as inhibitors | AmpC hydrolysis of nitrocefin, absorbance 480 nm, 0.01% Triton | AID 485294;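 further: potency means the concentration at half of the fitted maximal effect; 0% = no-compound wells and -100% = no-enzyme wells; nearly all actives have a fitted effect of over 25% in size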
Target sequence (P00811 whole entry, looked up): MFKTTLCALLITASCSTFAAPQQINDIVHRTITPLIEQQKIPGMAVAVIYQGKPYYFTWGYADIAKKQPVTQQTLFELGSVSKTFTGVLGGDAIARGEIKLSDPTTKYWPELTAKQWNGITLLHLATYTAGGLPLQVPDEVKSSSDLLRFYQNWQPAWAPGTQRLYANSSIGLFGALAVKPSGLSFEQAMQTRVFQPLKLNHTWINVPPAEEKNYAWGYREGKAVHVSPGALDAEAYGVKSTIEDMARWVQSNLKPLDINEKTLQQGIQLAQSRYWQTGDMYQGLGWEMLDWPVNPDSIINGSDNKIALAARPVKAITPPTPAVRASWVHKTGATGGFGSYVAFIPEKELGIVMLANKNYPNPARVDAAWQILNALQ
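20 mM phosphate pH 7.0 + 0.01% (detergent screen) or 0.0001% Triton X-100; 5.3 nM AmpC reagent; cpd preinc 15 min RT; nitrocefin (800 uM stock) to start; A480 q20 s × 4 min; Activity was normalised to no-enzyme and no-compound control wells.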
AmpC no deterg: AmpC beta-lactamase inhibition without detergent; Potency, µM (highest dose often 57.1 µM), without a hit: at the highest dose activity change, negative = inhibition, most hits filed as inhibitors; P00811; AmpC nitrocefin hydrolysis, absorbance 480 nm, 0.0001% Triton; hit rate 0.52% among 330,000;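 further: potency means the concentration at half of the fitted maximal effect; plate controls were no compound for no effect and no enzyme for full effect; nearly all actives have a fitted effect of over 20% in size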
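20 mM phosphate pH 7.0 + 0.01% (detergent screen) or 0.0001% Triton X-100; 5.3 nM AmpC reagent; cpd preinc 15 min RT; nitrocefin (800 uM stock) to start; A480 q20 s × 4 min; Activity was normalised to no-enzyme and no-compound control wells.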
Active calls of the source: *; ? = inconclusive; . = no result given; ! = a repeat was not active; [ ] = another dose, or the depositor's remark. Unless noted, the call rests on the fitted dose curve; in most records, active means well fitted curve in the direction sought with a large enough effect; inconclusive means small, poorly fitted or top-dose-only effect, or another doubt; inactive means no such curve, though single readings can be large; an effect the other way counts as inactive or inconclusive. Unless noted, on the % scale 0 is the no-effect control and ±100 the full control effect.

SMILES	FMDV inh	HCMV antiviral	HCV inhibitor	AmpC inh detg	AmpC no deterg
c1ccc(-c2cc(-c3ccncc3)nc3ccc4ccccc4c23)cc1	?	-29.3	10µM*	-18.9%	-17.6%
CSc1nc2ccccc2n1CC(=O)N1CCCCC1	-14.6%	-10.0	8.8%	-10.9%	-1.0%
O=C(CSc1ccc(-c2ccncc2)nn1)c1ccc(Cl)cc1	-27.4%	-13.3	2.9%	4.0%	-14.7%
Cc1ccc(/C=N/NC(=O)c2nnn(-c3nonc3N)c2CNc2ccccc2)cc1	-5.5%	-39.6	?	1.9%	-55.9%
O=C(Cc1nc2ccccc2s1)c1ccc(O)cc1O	.	.	-7.3%	0.1%	-23.3%
C[C@@H]1CN(Cc2ccc3c(c2)CN(C(=O)CCc2nc4ccc(F)cc4[nH]2)CCO3)C[C@H](C)O1	-1.3%	.	.	.	.
COc1cccc(OC)c1OCCCCN1CCCC1	-13.0%	5.8	18.3%	4.5%	-15.6%
C=CCC[C@H](Cc1ccc(F)cc1)C(=O)OC[C@H](Cc1c[nH]c2ccccc12)NC(=O)[C@@H](CC=C)CC(=O)N[C@@H](CO)Cc1ccccc1	-19.7%	-86.4*	?	.	-35.5%
NS(=O)(=O)c1ccc(CCNc2nn3c(-c4cccc(OC(F)(F)F)c4)cnc3s2)cc1	22.4µM*	-97.5*	.	.	.
Cc1ccccc1C(O)c1cccnc1 (stereo not given)	-23.8%	-60.7*	14.8%	?	-11.1%
Cc1ccc(/C=C2\SC(=S)N(CCCC(=O)Nc3nccs3)C2=O)cc1	-23.9%	?	5.5%	?	-23.8%
CCS(=O)(=O)Nc1cc(C(=O)N2CCCN(C=O)CC2)c2c(c1)nc(-c1ccccc1)n2C	0.0%	.	.	.	.
CN1/C(=C\C(=O)CN2C(=O)NC3(CCCCCC3)C2=O)C(C)(C)c2ccccc21	20µM*	?	?	?	5.5%
CCCN(CCC)CCCNC(=O)Cn1cnc2sc(C)c(S(=O)(=O)N3CCCCC3)c2c1=O	18.6%	-70.6*!	11.8%	?	-20.5%
CCc1ccccc1NC(=O)c1cc([N+](=O)[O-])ccc1N1CCOCC1	-3.2%	10.1	-6.3%	-7.7%	-3.1%
CC(C)=CCCC1(C)C=Cc2c(O)c3c(c(CC=C(C)C)c2O1)OC12C(=CC4CC1C(C)(C)OC2(C/C=C(/C)C(=O)O)C4O)C3=O (stereo not given)	10µM*	.	.	.	.
CC(C(=O)Nc1ccccc1)c1ccc(-c2ccccc2)c(F)c1 (stereo not given)	?	.	?	?	11.2µM*
Cc1ccc(-c2c(C)n3c4c(=O)n(C)c(=O)n(C)c4nc3n2CCO)cc1	17.8µM*	?	.	5.6%	.
COc1ccc2ccc3c(c2c1)N=CC1(O3)N(C)c2ccccc2C1(C)C (stereo not given)	.	.	-6.1%	?	-41.8%
CN(C)c1ccc(/C=N/NC(=O)C(=O)/C=C2\NC3(CCCC3)Cc3ccccc32)cc1	-18.7%	-62.8*	?	-3.5%	-25.7%
CCC(C)(C)NC(=O)c1ccc(S(=O)(=O)N(C)c2ccccc2OC)cc1	-16.9%	28.9	?	4.7%	.
CCCCCCOc1ccc(N2C(=O)CC(N(CCc3ccc(S(N)(=O)=O)cc3)C(C)=O)C2=O)cc1 (stereo not given)	-12.6%	-37.2	12.9%	2.9%	154.8%
COc1ccccc1N(CC(=O)NCCSCc1cccc(C)c1)S(=O)(=O)c1ccccc1	?	-36.9	12.6µM*	0.7%	6.5%
CCOc1ccc(/C=C/C(=O)C(C(N)=O)=C2SCCS2)cc1	21.7%	-72.9*	10.5%	-3.8%	-1.3%
O=C(Nc1ccc(S(=O)(=O)N2CCCCC2)cc1)c1ccncc1	-18.4%	-32.3	-10.0%	-1.0%	-12.2%
SMILES	FMDV inh	HCMV antiviral	HCV inhibitor	AmpC inh detg	AmpC no deterg
Cc1ccccc1NCc1ccc(O)c2ncccc12	?	-97.5*	?	0.8%	-17.9%
CCc1sc(C(=O)N(CCCOC)c2c(N)n(CC(C)C)c(=O)[nH]c2=O)cc1C	-16.9%	?	5.9%	0.0%	-3.2%
O=C(Nc1cccc(S(=O)(=O)Nc2ccccc2Cl)c1)c1ccc(Cl)nc1	28.2µM*	-86.2*	?	-1.1%	-19.1%
O=[N+]([O-])c1cnn(-c2nc(-c3cccs3)cc(C(F)(F)F)n2)c1	-19.5%	-99.0*	-27.5%	-18.8%	46.3%
CC(C)[C@@H](C(=O)NC1CCN(Cc2ccccc2)CC1)N1C(=O)N2CCc3c([nH]c4ccccc34)[C@@]2(C)C1=O	-27.7%	-65.2*	-52.2%	4.2%	204.5%
CCN(C)C(=O)C1=CN2CCN(Cc3ccccc3C(F)(F)F)C(=O)N=C2O1	.	14.3	.	.	.
Clc1ccc(Cn2ncc3c(N4CCCCC4)ncnc32)cc1	?	-15.5	?	2.3%	21.7%
CCS(=O)(=O)N1Cc2ccccc2CC1C(=O)Nc1ncc(C)s1 (stereo not given)	68.9%	23.5	0.4%	-0.1%	-23.9%
O=C(O)c1ccc(N/N=C/c2c[nH]c3ccccc23)cc1	6.31µM*	-65.0*	12.7%	4.2%	-16.4%
O=C(Cc1ccccc1Cl)Nc1cccc(S(=O)(=O)N2CCCCCC2)c1	-15.6%	-18.5	?	12.5%	-4.6%
CN(C)CCN(C(=O)c1ccc2ccccc2c1)c1nc2cc3c(cc2s1)OCCO3	13.1%	97.1	.	3.5%	21.5%
CN(C)C(=O)c1ccc(SC(=S)NCc2ccccc2)cc1	35.5µM*	-26.0	.	.	.
Cc1nn(C(=O)c2cccc(Cl)c2)c(C)c1S(=O)(=O)N1CCOCC1	?	-4.0	.	?	.
Cc1csc(NC(C)c2nc3cc(C(F)(F)F)ccc3n2CCCO)n1 (stereo not given)	-10.9%	5.6	?	.	.
CCOC(=O)c1ccc(N2C(=O)c3n[nH]c(-c4ccco4)c3C2c2ccccc2OC)cc1 (stereo not given)	22.4µM*	-101.0*	.	1.0%	.
Cc1nc2scc(C)n2c(=O)c1S(=O)(=O)N1CCN(c2ccccn2)CC1	-0.4%	39.7	15.5%	?	22.9%
CN(C)c1nc(N)nc(Nc2ccccc2C#N)n1	13.3%	-5.8	-8.5%	0.2%	0.199µM*
Cc1ccccc1OCCc1c(C)[nH]c(=S)[nH]c1=O	?	-63.9*	-24.9%	3.2%	-22.0%
O=C(Nc1ccc([N+](=O)[O-])cc1)c1cncc(Br)c1	7.6%	-85.2*	-7.6%	-2.2%	-15.4%
CCC(C)(C)C1CCc2[nH]nc(C(=O)NC3CCCC3)c2C1 (stereo not given)	0.0%	39.7	2.9%	-11.2%	-28.6%
CNS(=O)(=O)c1cccc(C(=O)OCCCOC(=O)c2cccc(S(=O)(=O)NC)c2)c1	0.0%	-16.9	11.2µM*	4.4%	-16.3%
Cc1c(C(=O)OC(C)C)sc(N)c1C(=O)OC(C)C	12.3%	-29.0	?	-2.7%	-5.6%
Cc1ccc(-c2cc3c(nn2)-c2ccccc2C3=O)cc1	10µM*	0.0	-2.0%	-1.3%	-32.3%
